Data on 8 molecules can be found in PubChem BioAssay (Tox21).

Assay [1] has as its system thyroid hormone receptor (rat, GH3 cells). The assay can be described thus: qHTS assay to identify small molecule agonists of the thyroid receptor (TR) signaling pathway (AID 743066; calls by dose curve). (qHTS replaces the single test concentration by a dilution series.)
The nature of assay [2]: qHTS assay to identify small molecule antagonists of the estrogen receptor alpha (ER-alpha) signaling pathway - cell viability counter screen (AID 743074; calls by dose curve;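 also: HEK293 cells carrying ER-alpha-UAS-bla reporter stimulated with 17beta-estradiol; nearly all actives have a fitted effect of over 45% in size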).
Assay [3] can be described thus: qHTS assay to identify small molecule antagonists of the estrogen receptor alpha (ER-alpha) signaling pathway using the BG1 cell line - cell viability counter screen (AID 743081).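 Also: compound given together with 17beta-estradiol as the ER stimulus; series mostly up to about 70 µM; nearly all actives have a fitted effect of over 45% in size.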
In another assay the target is Aromatase (Homo sapiens) (UniProt P11511). The assay is described as follows: qHTS assay to identify aromatase inhibitors (AID 743083). Also: nearly all actives have a fitted effect of over 55% in size. Also: potency is read from the fitted curve at half-maximal effect.
A short description of assay [4]: qHTS assay to identify aromatase inhibitors - cell viability counter screen (AID 743084).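 Also: cells stimulated with testosterone during compound exposure; nearly all actives have a fitted effect of over 55% in size.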 Also: potency is read from the fitted curve at half-maximal effect.
The target of assay [5] is Aryl hydrocarbon receptor (Homo sapiens) (UniProt P35869). The assay is described as follows: qHTS assay to identify small molecule that activate the aryl hydrocarbon receptor (AhR) signaling pathway (AID 743085).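 Also: HG2L7.5c1 human HepG2 liver cells with stably integrated DRE-driven firefly reporter; series mostly up to about 70 µM; nearly all actives have a fitted effect of over 15% in size.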 The gist of the method:
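Stably transfected human liver carcinoma cells (HG2L7.5c1; 20 DRE-firefly luciferase) were incubated 5 h, dosed, and kept 24 h at 37C. Agonism was scored from increased luciferase luminescence.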

Assay [6] in a line: qHTS assay to identify small molecule that activate the aryl hydrocarbon receptor (AhR) signaling pathway - cell viability counter screen (AID 743086). Also: series mostly up to about 70 µM; nearly all actives have a fitted effect of over 45% in size. In outline: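 Cytotoxicity counter screen: CellTiter-Fluor signal (30 min, 37 C) in 4000 HepG2 cells/well carrying the DRE-luciferase reporter, following 24 h compound exposure at 37 C.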
The nature of assay [7]: qHTS assay to identify small molecule antagonists of the peroxisome proliferator-activated receptor gamma (PPARg) signaling pathway - cell viability counter screen (AID 743194). Also: nearly all actives have a fitted effect of over 55% in size. The conditions noted are these: Potency: co-treated with 50 nM rosiglitazone unless noted. In outline:
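Viability was measured as CellTiter-Glo luminescence in GeneBLAzer PPARg UAS-bla HEK293H cells. These cells had been exposed 17 h at 37 C to compounds together with rosiglitazone at 50 nM final, with the beta-lactamase readout taken in the same wells.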

Assay [8] is described as follows: qHTS assay for small molecule agonists of the antioxidant response element (ARE) signaling pathway - cell viability counter screen (AID 743203; calls by dose curve; also: nearly all actives have a fitted effect of over 55% in size). The gist of the method:
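HepG2 cells carrying ARE-driven beta-lactamase; 2,000 cells/well; 5 hrs plating; compound pinned from DMSO; 16 hrs 37C/5% CO2; CellTiter-Glo added; 30 min RT; luminescence.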

Assay [9] in a line: qHTS assay for small molecule activators of the heat shock response signaling pathway - cell viability counter screen (AID 743209). Also: nearly all actives have a fitted effect of over 50% in size. Also: potency is read from the fitted curve at half-maximal effect. The gist of the method: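 Luminescence from CellTiter-Glo, added after the beta-lactamase FRET read, gave the viability signal. Cells were HSE-bla HeLa treated with DMSO-dissolved compounds for 5 h at 37 C following overnight plating.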
Assay [10] in a line: qHTS assay to identify small molecule agonists of the peroxisome proliferator-activated receptor delta (PPARd) signaling pathway - cell viability counter screen (AID 743211). Also: nearly all actives have a fitted effect of over 55% in size. The gist of the method:
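In the same wells used for beta-lactamase reporter measurement, cytotoxicity is scored by CellTiter-Glo. HEK293H PPARd-bla cells receive compound for 17 h at 37C following a 5 h settling period.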

The nature of assay [11]: qHTS assay to identify small molecule antagonists of the thyroid receptor (TR) signaling pathway (AID 743065). Also: nearly all actives have a fitted effect of over 55% in size. Also: potency is read from the fitted curve at half-maximal effect. In outline:
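Antagonism measured as loss of luciferase signal in GH3 cells stably carrying a TRE-luciferase reporter, co-treated with compound and T3 (1 nM final) for 23.5 h at 37 C. Viability was read in the same well by CellTiter-Fluor.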

Assay [12] can be described thus: qHTS assay for small molecule agonists of the antioxidant response element (ARE) signaling pathway (AID 743202; active = well fitted activation curve with a large enough effect in the signal ratio in the repeat runs, not every such curve was filed as active; the % refers to the signal ratio). The gist of the method: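 Quantitative high-throughput format in HepG2 cells bearing an integrated ARE-beta-lactamase reporter. Compound exposure lasted 16 h at 37 C, and fluorescence was read 2 h after adding LiveBLAzer B/G substrate at room temperature.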

A short description of assay [13]: qHTS assay for small molecule activators of the heat shock response signaling pathway (AID 743210; active = well fitted activation curve with a large enough effect in the signal ratio in the repeat runs, with a control signal flat, not every such curve was filed as active; the % refers to the signal ratio;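 also: HeLa cells with beta-lactamase reporter driven by heat shock elements; series mostly up to about 63 µM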). In outline: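 HeLa HSE-bla cells, overnight plating; cpd in DMSO 5 h, 37 C; LiveBLAzer B/G FRET substrate 2.5 h RT; fluorescence intensity read.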
The target in assay [14] is Estrogen receptor (Homo sapiens) (UniProt P03372). The assay is described as follows: qHTS assay to identify small molecule agonists of the estrogen receptor alpha (ER-alpha) signaling pathway (AID 743075; calls by dose curve;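 also: HEK293 GripTite cells with ER-alpha and UAS-driven beta-lactamase reporter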).
Assay [15] shares this target. The assay can be described thus: qHTS assay to identify small molecule agonists of the estrogen receptor alpha (ER-alpha) signaling pathway using the BG1 cell line (AID 743079). Also: nearly all actives have a fitted effect of over 20% in size.
Assay [16] in a line: qHTS assay to identify small molecule antagonists of the estrogen receptor alpha (ER-alpha) signaling pathway using the BG1 cell line (AID 743080; calls by dose curve;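 also: BG1 cells stimulated with 17beta-estradiol alongside compound; series mostly up to about 70 µM; nearly all actives have a fitted effect of over 25% in size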). In outline:
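Readout is ONE-Glo luminescence, taken 30 min at room temperature after reagent addition, preceded by a CellTiter-Fluor viability read; BG1-Luc-4E2 cells had received compound and 17beta-estradiol for 21.5 h at 37 C.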

The target of assay [17] is Peroxisome proliferator-activated receptor gamma (Homo sapiens) (UniProt P37231). The assay is described as follows: qHTS assay to identify small molecule antagonists of the peroxisome proliferator-activated receptor gamma (PPARg) signaling pathway (AID 743191; calls by dose curve; also: series mostly up to about 63 µM; nearly all actives have a fitted effect of over 30% in size). In outline:
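Beta-lactamase reporter under UAS control in HEK293H PPARg-bla cells; compound treatment 17 h at 37C. Read-out: fluorescence intensity after 1 h room-temperature incubation with LiveBLAzer B/G FRET substrate.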

Assay [18] shares this target. The assay is described as follows: qHTS assay to identify small molecule agonists of the peroxisome proliferator-activated receptor gamma (PPARg) signaling pathway (AID 743094; active = well fitted activation curve with a large enough effect in the signal ratio in the repeat runs, not every such curve was filed as active; the % refers to the signal ratio). The gist of the method:
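Beta-lactamase FRET fluorescence was the read-out after a 1 h room-temperature substrate step, following 17 h compound treatment at 37C of HEK293H cells expressing a UAS-driven bla reporter responsive to PPARg.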

“And” between values parts separate entries of the source, which are not always exact repeats. Equal values may be shown once. Records with an inconclusive call do not appear. A structure can be active in one record and inactive in another. The source made the active and inactive calls. Unless noted, calls follow the shape of the dose curve; as a rule, active = well fitted curve in the direction sought with a large enough effect in the repeat runs; inconclusive = weak or mixed curves; inactive = no such curve, though single readings can be large; an effect the other way counts as inactive or inconclusive.

Aromatase (Homo sapiens), sequence (P11511 whole entry, looked up): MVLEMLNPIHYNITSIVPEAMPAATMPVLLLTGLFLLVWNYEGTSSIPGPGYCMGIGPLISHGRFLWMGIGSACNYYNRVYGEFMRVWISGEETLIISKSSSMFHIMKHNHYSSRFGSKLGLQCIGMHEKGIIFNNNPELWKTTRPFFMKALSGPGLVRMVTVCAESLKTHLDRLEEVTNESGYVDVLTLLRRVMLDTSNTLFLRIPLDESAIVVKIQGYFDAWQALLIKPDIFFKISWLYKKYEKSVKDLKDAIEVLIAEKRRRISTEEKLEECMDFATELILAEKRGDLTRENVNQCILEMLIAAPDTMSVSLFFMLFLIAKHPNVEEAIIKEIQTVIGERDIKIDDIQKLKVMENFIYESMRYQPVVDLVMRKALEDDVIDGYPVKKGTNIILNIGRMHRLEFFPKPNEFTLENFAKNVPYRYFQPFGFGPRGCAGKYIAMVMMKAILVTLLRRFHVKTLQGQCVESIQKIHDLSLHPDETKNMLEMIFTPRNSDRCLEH
Peroxisome proliferator-activated receptor gamma (Homo sapiens), sequence (P37231 whole entry, looked up): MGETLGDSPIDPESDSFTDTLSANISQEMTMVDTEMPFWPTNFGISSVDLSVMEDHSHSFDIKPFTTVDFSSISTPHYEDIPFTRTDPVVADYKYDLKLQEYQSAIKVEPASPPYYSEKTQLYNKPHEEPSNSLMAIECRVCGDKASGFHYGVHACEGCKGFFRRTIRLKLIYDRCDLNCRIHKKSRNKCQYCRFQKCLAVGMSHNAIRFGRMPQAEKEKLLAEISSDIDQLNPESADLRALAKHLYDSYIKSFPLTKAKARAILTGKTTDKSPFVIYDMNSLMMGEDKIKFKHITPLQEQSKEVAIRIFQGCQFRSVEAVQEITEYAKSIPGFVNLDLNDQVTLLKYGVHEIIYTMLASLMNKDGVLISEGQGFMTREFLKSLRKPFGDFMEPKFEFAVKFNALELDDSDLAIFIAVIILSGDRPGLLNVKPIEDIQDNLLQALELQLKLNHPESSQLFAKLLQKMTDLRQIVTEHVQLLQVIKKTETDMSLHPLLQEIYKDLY
Estrogen receptor (Homo sapiens), sequence (P03372 whole entry, looked up): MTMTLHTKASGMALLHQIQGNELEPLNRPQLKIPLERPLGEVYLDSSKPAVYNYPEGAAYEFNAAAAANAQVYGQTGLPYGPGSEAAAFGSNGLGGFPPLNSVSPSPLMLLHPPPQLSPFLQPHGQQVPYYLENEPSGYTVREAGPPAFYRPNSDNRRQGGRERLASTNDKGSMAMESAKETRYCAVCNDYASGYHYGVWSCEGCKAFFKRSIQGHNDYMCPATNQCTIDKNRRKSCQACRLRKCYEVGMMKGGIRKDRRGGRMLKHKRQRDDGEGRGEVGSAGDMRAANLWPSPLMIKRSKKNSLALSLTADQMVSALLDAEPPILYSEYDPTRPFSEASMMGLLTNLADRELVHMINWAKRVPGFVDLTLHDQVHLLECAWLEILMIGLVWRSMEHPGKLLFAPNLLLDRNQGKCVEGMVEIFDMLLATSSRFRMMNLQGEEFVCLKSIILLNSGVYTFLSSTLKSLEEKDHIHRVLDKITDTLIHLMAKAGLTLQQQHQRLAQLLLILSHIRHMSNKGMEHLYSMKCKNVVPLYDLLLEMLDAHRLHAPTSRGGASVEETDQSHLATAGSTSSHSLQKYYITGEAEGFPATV
Aryl hydrocarbon receptor (Homo sapiens), sequence (P35869 whole entry, looked up): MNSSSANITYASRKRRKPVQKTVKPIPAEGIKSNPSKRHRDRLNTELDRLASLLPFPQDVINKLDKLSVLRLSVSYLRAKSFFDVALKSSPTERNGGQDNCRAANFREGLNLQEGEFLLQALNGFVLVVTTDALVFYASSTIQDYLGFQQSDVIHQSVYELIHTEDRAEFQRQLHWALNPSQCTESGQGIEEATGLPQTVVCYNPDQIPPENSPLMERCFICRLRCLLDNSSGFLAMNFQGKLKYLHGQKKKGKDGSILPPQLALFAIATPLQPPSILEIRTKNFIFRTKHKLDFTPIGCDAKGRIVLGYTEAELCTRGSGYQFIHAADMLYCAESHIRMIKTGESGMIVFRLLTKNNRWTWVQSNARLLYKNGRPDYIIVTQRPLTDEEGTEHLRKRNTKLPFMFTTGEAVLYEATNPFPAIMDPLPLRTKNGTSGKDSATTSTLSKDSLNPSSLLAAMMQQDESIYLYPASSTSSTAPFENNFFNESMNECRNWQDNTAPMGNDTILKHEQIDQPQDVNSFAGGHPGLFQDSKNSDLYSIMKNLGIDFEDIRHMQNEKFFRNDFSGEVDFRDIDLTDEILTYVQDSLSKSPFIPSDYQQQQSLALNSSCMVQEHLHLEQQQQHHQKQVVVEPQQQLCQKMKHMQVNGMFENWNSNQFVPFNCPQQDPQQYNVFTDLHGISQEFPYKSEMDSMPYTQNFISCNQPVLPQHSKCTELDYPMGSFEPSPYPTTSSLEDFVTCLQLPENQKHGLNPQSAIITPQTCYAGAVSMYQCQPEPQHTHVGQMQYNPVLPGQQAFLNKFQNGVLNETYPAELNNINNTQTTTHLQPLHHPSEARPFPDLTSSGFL

In the case of `O=C(CCl)c1ccccc1`, the Potency entry (in [1]; in assay [2]; in [3]; with Aromatase (Homo sapiens); in [5]; in [6]) was “inactive” each time. Besides, the Potency entry in assay [7], in [8] and in [10] was “inactive” in each case. Further, the Potency result in [4] is “inactive and 61.1 µM (active)”; in [9], “inactive and 24.5 µM (active)”.
Consider `S=C1NCCN1`, for which the Potency result (in assay [11]; in assay [1]; in assay [2]; in assay [3]; with Aromatase (Homo sapiens); in [4]) was “inactive” throughout. Moreover, the Potency entry in assay [6], in assay [12], in [8], in assay [9] and in assay [13] was “inactive” throughout.
For `C=CCc1ccc2c(c1)OCO2`, the Potency entry (in assay [11]; in assay [1]; in [2]; in assay [3]; in the assay with Aromatase (Homo sapiens); in [4]) was “inactive” each time. Besides, the Potency result in assay [6], in assay [7], in [12], in assay [8], in assay [9] and in assay [13] was “inactive” in each case. Moreover, the Potency entry in assay [10] is “inactive”.
Take `CNC(=O)Oc1cccc2c1OC(C)(C)O2`: the Potency result (in assay [2]; in assay [14]; in [15]; in assay [16]; in assay [3]; with Aromatase (Homo sapiens)) was “inactive” throughout. In addition, the Potency entry in assay [4], in [5], in assay [6], in [17], in assay [7] and in [8] was “inactive” throughout. Besides, the Potency result in assay [9] and in assay [13] was “inactive” throughout.
In the case of `ClC1C(Cl)C(Cl)C(Cl)C(Cl)C1Cl` (configuration not stated), the Potency entry in assay [1], in assay [2], in [3], in assay [4], in assay [6] and in assay [17] was “inactive” each time. The Potency result in assay [7], in [12], in [8], in [9] and in assay [10] was “inactive” throughout. For the same molecule, the Potency result with Aromatase (Homo sapiens) is “inactive and 54.5 µM (active)”.
In the case of `CC(C)N(C(=O)SCC(Cl)=C(Cl)Cl)C(C)C`, in assay [11], the Potency is 53.8 µM (active) and 61.1 µM (active). Also, the Potency entry in assay [1], in [2], in assay [3], in assay [6], in [7] and in [12] was “inactive” throughout. The Potency result in [8], in assay [9], in [13] and in assay [10] was “inactive” in each case.
With `Oc1cc(Cl)ccc1Cl`, the Potency entry (in assay [11]; in assay [1]; in [3]; in the assay with Aromatase (Homo sapiens); in assay [4]; in assay [6]) was “inactive” throughout. For the same molecule, the Potency entry in assay [18], in assay [17], in [7], in assay [12], in [8] and in assay [9] was “inactive” in each case.
Consider `Cc1cc(Cl)ccc1OCCCC(=O)O`, for which the Potency entry (in assay [11]; in assay [1]; in [3]; in the assay with Aromatase (Homo sapiens); in [4]; in [6]) was “inactive” each time. In addition, the Potency result in assay [18], in assay [17], in [7], in [12], in assay [8] and in [9] was “inactive” in each case. Further, in [10], the Potency entry is “inactive”.
